Measured values: PubChem BioAssay (EPA / NIEHS)
The source made the active and inactive calls. Rule for the calls: active = hit-call score of the fitted dose curve at least 0.9, where 1 is the maximum; inactive = score below 0.9.

Key:
[1] = ATG_M_32_CIS: Attagene CIS-FACTORIAL HepG2 Assay for M32 Transcription Factor (Internal Marker) (AID 2282949); details: HepG2 Attagene cis-factorial M32 reporter, mRNA; actives raise or lower the signal;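 note: background control marker of the multiplexed CIS panel rather than a real target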
Method in brief: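 Using DMSO as baseline, bidirectional curve fits were applied to reporter mRNA signals. These came from transiently transfected HepG2 cells exposed for 24 h, with RNA analysed by RT-PCR, FAM primer extension, HpaI digestion and CE.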

[2] = ATG_M_06_CIS: Attagene CIS-FACTORIAL HepG2 Assay for M06 Transcription Factor (Internal Marker) (AID 2282950); details: HepG2 Attagene CIS-FACTORIAL M06 internal marker reporter; actives raise or lower the signal
Method in brief: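 Fluorescence-labelled RT-PCR products from cis-promoter reporter units, cut with HpaI and resolved by capillary electrophoresis, give the signal. Cells are human HepG2, dosed for 24 h. Serves as background control, fitted relative to DMSO.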

[3] = biological target: Hypoxia-inducible factor 1-alpha (Homo sapiens) (UniProt Q16665); assay: ATG_HIF1a_CIS: Attagene CIS-FACTORIAL HepG2 Assay for human Hypoxia Inducible Factor 1 (HIF1A) (AID 2282951); details: HepG2 Attagene cis-factorial HIF1a reporter transcription; actives raise or lower the signal
Method in brief: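 Measures endogenous transcription-factor activity through cis-regulated reporter mRNA in HepG2. Cells dosed 24 h; transcripts quantified by RT-PCR with 6-FAM-labelled products separated by capillary electrophoresis; DMSO serves as negative control.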

[4] = biological target: Hepatocyte nuclear factor 6 (Homo sapiens) (UniProt Q9UBC0); assay: ATG_HNF6_CIS: Attagene CIS-FACTORIAL HepG2 Assay for human Hepatocyte Nuclear Factor 6 (HNF6) (AID 2282952); details: HepG2 Attagene cis-factorial HNF6 reporter transcription; actives raise or lower the signal
Method in brief: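 Endogenous transcription factor activity in human HepG2 liver cells was captured through cis-regulated reporter constructs. After 24 h treatment, reporter mRNA was measured by RT-PCR with capillary electrophoresis, and activity was fitted in both directions relative to DMSO.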

[5] = biological target: Heat shock factor protein 1 (Homo sapiens) (UniProt Q00613); assay: ATG_HSE_CIS: Attagene CIS-FACTORIAL HepG2 Assay for human Heat Shock Transcription Factor 1 (HSE) (AID 2282953); details: HepG2 HSE cis-reporter, Attagene RNA transcription; actives raise or lower the signal
Method in brief: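 After a 24 h incubation with test chemical, transfected HepG2 cells were harvested for RNA; reporter transcripts were measured by RT-PCR and capillary electrophoresis. Values reflect gain or loss of signal relative to DMSO.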

[6] = ATG_MRE_CIS: Attagene CIS-FACTORIAL HepG2 Assay for human Metal Responsive Element (MRE) (AID 2282954); details: HepG2 MRE cis-reporter transcription, Attagene multiplex; actives raise or lower the signal
Method in brief: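 Multiplexed cis-reporter assay in human HepG2 liver cells, 24 h incubation with test chemical. Reporter transcripts measured by RT-PCR and capillary electrophoresis; values from bidirectional curve fitting versus DMSO.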

[7] = ATG_PBREM_CIS: Attagene CIS-FACTORIAL HepG2 Assay for human Phenobarbital-responsive Enhancer Module (PBREM) (AID 2282955); details: HepG2 PBREM cis-reporter, Attagene multiplexed transcription; actives raise or lower the signal
Method in brief: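 Fluorescence of labelled reporter cDNA fragments, resolved by capillary electrophoresis, gives mRNA induction in transfected HepG2 cells treated for 24 h; DMSO serves as negative control and baseline.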

[8] = biological target: Paired box protein Pax-6 (Homo sapiens) (UniProt P26367); assay: ATG_Pax6_CIS: Attagene CIS-FACTORIAL HepG2 Assay for human Paired Box 6 (PAX6) (AID 2282956); details: HepG2 CIS-FACTORIAL PAX6 reporter transcription, RNA readout; actives raise or lower the signal
Method in brief: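 DMSO-referenced bidirectional fits of reporter mRNA fluorescence; HepG2 with transient cis-promoter MRTUs, 24 h post-dose, RT-PCR plus capillary electrophoresis detection.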

[9] = ATG_PXRE_CIS: Attagene CIS-FACTORIAL HepG2 Assay for human Pregnane X Receptor Element (PXRE) (AID 2282957); details: HepG2 Attagene CIS-FACTORIAL PXRE reporter, mRNA; actives raise or lower the signal
Method in brief: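 Endogenous transcription factor activity in HepG2 was gauged through induction of reporter mRNA driven by a cis-regulating promoter element, sampled 24 h post-treatment. Activity was fitted in both directions against DMSO negative control.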

[10] = ATG_RORE_CIS: Attagene CIS-FACTORIAL HepG2 Assay for human RAR-related Orphan Receptor Element (RORE) (AID 2282959); details: HepG2 Attagene cis-factorial RORE reporter, mRNA; actives raise or lower the signal
Method in brief: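 Cells were HepG2 carrying transfected cis-regulated reporter constructs, dosed for 24 hours. Total RNA was reverse-transcribed and reporter cDNA amplified, fluorescently labeled and sized by capillary electrophoresis. Activity was fitted bidirectionally relative to DMSO.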

[11] = ATG_Sox_CIS: Attagene CIS-FACTORIAL HepG2 Assay for human SRY-box transcription factor (SOX) (AID 2282960); details: HepG2 Attagene cis-factorial SOX reporter, mRNA; actives raise or lower the signal
Method in brief: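 Transient MRTU transfection of HepG2; 24 h compound incubation; TriZol RNA, oligo(dT) RT, PCR, 6-FAM primer extension, HpaI cut, CE. Bidirectional fit, DMSO = baseline.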

[12] = biological target: Transcription factor Sp1 (Homo sapiens) (UniProt P08047); assay: ATG_Sp1_CIS: Attagene CIS-FACTORIAL HepG2 Assay for human Specificity Protein 1 (Sp1) (AID 2282961); details: HepG2 Sp1 cis-reporter transcription, actives raise or lower the signal
Method in brief: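 Endogenous Sp1 activity was gauged in human liver HepG2 cells bearing transfected reporter units under a cis-regulating promoter. After 24 h dosing, reporter mRNA was quantified by RT-PCR with capillary electrophoresis, and activity fitted bidirectionally versus DMSO.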

[13] = ATG_SREBP_CIS: Attagene CIS-FACTORIAL HepG2 Assay for human Sterol Regulatory Element Binding (SREBP) (AID 2282962); details: HepG2 Attagene cis-factorial SREBP reporter, mRNA; actives raise or lower the signal
Method in brief: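 In this cis-format assay, HepG2 liver cells express reporters controlled by promoter elements responsive to native transcription factors. Exposure lasts 24 h; reporter mRNA fluorescence from capillary electrophoresis gives the signal, fitted bidirectionally against DMSO.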

[14] = biological target: Signal transducer and activator of transcription 3 (Homo sapiens) (UniProt P40763); assay: ATG_STAT3_CIS: Attagene CIS-FACTORIAL HepG2 Assay for human Signal Transducer and Activator of Transcription 3 (STAT3) (AID 2282963); details: HepG2, Attagene cis-factorial STAT3 reporter transcription; actives raise or lower the signal
Method in brief: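 Cis-factorial format: endogenous transcription factors in HepG2 drive transfected reporter units. After 24 h treatment, reporter RNA was reverse-transcribed, amplified, FAM-labelled and HpaI-digested before CE analysis; activity scored in both directions against DMSO.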

[15] = ATG_TA_CIS: Attagene CIS-FACTORIAL HepG2 Assay for human TA Basal Promoter (AID 2282964); details: HepG2 Attagene CIS-factorial TA basal promoter reporter; actives raise or lower the signal
Method in brief: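 Multiplexed mRNA reporter assay, HepG2, 24 h. Reporter cDNA amplified, 6-FAM primer-extended, HpaI-cut, CE-sized; DMSO = negative control and baseline.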

[16] = ATG_TCF_b_cat_CIS: Attagene CIS-FACTORIAL HepG2 Assay for human T-Cell-Factor with beta-catenin (TCF/b-cat) (AID 2282965); details: HepG2 TCF/beta-catenin cis-reporter transcription, actives raise or lower the signal
Method in brief: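 Endogenous TCF/LEF activity read as reporter transcript level via RT-PCR and capillary electrophoresis fluorescence in transfected HepG2, 24 h exposure; gain or loss of signal fitted against DMSO controls.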

[17] = ATG_TAL_CIS: Attagene CIS-FACTORIAL HepG2 Assay for human TAL Basal Promoter (AID 2282966); details: HepG2 Attagene cis-factorial TAL promoter reporter; actives raise or lower the signal;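 note: background control endpoint measuring basal TAL promoter reporter mRNA not a specific factor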
Method in brief: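 Endogenous transcription-factor activity is sensed in HepG2 cells through transfected cis-promoter reporter constructs. After 24 h dosing, reporter transcripts are quantified by RT-PCR and capillary electrophoresis. Gain or loss of signal is fitted relative to DMSO.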

[18] = ATG_TGFb_CIS: Attagene CIS-FACTORIAL HepG2 Assay for human Transforming Growth Factor (TGF) (AID 2282967); details: HepG2 Attagene CIS TGFb reporter, mRNA transcription; actives raise or lower the signal
Method in brief: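 Transcript-level reporter readout: HepG2 transfectants, 24 h exposure, RNA to cDNA, reporter-specific PCR, fluorescent primer extension, capillary sizing against ROX standards. Gain- or loss-of-signal relative to DMSO.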

[19] = ATG_VDRE_CIS: Attagene CIS-FACTORIAL HepG2 Assay for human Vitamin D Receptor Element (VDRE) (AID 2282968); details: HepG2 VDRE cis-reporter transcription, actives raise or lower the signal
Method in brief: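 Measures endogenous factor activity through cis-element-driven reporter transcripts in transiently transfected HepG2. Cells are treated 24 h; reporter mRNA is quantified by RT-PCR and capillary electrophoresis; fitting is bidirectional.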

[20] = ATG_PPRE_CIS: Attagene CIS-FACTORIAL HepG2 Assay for human Peroxisome Proliferator-activated Response Element (PPRE) (AID 2282958); details: HepG2 PPRE cis-element reporter, Attagene transcription factor profiling; actives raise or lower the signal
Method in brief: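 Cells are first transfected transiently with the multiplexed reporter library, then dosed for 24 h. Total RNA is reverse-transcribed, amplified, fluorescently end-labeled and HpaI-cut before capillary electrophoresis; activity is fitted bidirectionally against DMSO controls.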

Measured: AC50

Transcription factor Sp1 (Homo sapiens), sequence (P08047 whole entry, looked up): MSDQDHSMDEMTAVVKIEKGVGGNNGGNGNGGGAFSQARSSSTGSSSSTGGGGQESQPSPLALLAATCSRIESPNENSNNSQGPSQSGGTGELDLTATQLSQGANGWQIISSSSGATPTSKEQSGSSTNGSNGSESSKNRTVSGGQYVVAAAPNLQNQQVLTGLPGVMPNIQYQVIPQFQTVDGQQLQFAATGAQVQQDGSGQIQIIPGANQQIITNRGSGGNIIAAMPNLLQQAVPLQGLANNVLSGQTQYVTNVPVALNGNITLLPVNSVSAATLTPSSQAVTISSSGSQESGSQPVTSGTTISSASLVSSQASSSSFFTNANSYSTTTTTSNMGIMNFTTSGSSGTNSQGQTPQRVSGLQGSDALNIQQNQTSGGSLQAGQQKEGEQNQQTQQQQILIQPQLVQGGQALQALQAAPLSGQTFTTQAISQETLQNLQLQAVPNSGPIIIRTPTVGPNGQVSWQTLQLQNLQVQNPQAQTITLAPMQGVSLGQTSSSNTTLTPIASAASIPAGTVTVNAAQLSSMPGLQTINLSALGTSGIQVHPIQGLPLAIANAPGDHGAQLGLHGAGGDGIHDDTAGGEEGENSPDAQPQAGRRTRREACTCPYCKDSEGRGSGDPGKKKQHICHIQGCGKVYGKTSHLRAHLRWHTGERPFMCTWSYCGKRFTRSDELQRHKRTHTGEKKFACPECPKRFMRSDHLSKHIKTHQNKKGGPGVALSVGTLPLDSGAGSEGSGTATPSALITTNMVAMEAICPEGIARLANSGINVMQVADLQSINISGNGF
Hepatocyte nuclear factor 6 (Homo sapiens), sequence (Q9UBC0 whole entry, looked up): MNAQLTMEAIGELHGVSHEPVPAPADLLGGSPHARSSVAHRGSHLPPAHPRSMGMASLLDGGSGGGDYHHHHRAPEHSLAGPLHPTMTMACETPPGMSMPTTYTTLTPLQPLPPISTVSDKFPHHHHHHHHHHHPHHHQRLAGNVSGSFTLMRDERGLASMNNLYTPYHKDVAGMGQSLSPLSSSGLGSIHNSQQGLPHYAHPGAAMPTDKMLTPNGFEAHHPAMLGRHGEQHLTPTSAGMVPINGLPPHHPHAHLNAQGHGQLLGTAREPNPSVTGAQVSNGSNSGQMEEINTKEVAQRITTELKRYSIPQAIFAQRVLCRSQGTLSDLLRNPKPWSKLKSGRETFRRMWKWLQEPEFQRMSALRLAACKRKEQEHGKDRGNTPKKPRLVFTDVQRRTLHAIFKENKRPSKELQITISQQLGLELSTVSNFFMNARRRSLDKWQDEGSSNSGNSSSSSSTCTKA
Hypoxia-inducible factor 1-alpha (Homo sapiens), sequence (Q16665 whole entry, looked up): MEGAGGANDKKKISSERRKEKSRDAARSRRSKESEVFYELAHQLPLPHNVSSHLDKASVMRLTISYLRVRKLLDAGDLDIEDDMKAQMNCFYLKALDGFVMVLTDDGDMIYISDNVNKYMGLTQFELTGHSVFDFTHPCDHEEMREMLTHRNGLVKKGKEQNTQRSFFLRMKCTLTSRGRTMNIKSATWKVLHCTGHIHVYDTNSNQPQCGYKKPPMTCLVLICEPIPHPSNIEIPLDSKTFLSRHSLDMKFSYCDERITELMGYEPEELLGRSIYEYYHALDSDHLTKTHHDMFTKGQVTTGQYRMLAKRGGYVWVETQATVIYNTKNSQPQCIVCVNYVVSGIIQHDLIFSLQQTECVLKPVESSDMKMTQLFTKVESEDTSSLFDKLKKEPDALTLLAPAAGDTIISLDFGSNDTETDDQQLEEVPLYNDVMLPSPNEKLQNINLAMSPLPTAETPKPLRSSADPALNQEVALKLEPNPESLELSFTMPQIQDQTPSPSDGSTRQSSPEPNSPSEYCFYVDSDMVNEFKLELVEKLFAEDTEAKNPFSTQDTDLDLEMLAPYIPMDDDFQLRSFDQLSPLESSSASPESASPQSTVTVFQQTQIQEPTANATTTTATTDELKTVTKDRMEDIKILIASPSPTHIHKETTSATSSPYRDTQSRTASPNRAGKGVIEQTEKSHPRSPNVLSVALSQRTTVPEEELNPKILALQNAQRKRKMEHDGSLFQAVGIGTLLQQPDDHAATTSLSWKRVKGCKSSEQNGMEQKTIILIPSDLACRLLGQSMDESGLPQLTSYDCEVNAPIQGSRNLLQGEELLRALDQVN
Paired box protein Pax-6 (Homo sapiens), sequence (P26367 whole entry, looked up): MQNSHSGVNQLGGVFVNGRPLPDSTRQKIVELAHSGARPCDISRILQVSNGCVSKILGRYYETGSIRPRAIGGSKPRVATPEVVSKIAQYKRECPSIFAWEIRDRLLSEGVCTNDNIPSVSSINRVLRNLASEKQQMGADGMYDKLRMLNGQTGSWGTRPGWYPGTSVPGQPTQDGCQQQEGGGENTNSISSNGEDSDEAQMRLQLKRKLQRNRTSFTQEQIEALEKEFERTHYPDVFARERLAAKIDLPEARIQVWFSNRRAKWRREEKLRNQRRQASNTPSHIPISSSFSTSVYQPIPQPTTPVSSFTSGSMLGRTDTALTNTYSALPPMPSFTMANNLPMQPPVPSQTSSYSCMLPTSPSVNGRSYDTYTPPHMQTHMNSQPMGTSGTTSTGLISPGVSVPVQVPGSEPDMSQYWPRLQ
Heat shock factor protein 1 (Homo sapiens), sequence (Q00613 whole entry, looked up): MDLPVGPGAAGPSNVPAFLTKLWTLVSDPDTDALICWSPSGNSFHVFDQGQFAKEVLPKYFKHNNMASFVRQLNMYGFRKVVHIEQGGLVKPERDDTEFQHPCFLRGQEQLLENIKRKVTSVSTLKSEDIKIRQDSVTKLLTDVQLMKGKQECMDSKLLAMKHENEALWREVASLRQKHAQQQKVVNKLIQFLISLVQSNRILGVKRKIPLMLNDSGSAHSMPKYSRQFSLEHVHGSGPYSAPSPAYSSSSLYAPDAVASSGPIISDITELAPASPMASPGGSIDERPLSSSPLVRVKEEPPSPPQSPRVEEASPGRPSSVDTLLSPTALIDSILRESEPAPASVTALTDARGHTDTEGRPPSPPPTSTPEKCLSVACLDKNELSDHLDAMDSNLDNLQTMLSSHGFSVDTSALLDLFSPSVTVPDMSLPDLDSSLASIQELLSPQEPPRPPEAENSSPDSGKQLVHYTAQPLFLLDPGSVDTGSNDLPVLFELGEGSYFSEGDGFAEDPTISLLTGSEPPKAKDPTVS
Signal transducer and activator of transcription 3 (Homo sapiens), sequence (P40763 whole entry, looked up): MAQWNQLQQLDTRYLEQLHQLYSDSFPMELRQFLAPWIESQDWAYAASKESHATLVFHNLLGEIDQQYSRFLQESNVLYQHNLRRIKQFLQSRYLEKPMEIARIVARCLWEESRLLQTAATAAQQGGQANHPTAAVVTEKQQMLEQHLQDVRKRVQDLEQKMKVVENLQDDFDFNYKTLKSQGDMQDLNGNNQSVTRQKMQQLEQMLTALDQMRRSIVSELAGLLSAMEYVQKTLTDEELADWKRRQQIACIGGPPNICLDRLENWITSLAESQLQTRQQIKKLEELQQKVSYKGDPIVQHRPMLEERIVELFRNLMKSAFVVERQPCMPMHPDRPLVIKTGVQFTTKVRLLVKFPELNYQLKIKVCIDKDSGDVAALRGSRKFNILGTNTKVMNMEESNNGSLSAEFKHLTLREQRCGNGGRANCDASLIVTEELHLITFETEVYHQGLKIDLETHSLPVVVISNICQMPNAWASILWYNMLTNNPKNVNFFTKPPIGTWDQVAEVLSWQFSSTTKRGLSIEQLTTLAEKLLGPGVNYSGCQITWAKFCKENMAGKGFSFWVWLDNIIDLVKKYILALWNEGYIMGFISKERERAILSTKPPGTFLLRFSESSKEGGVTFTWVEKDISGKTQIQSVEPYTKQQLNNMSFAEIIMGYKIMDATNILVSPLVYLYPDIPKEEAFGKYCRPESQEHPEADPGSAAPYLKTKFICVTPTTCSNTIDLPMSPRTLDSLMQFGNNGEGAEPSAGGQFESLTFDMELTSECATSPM

CCCCCCCCC1CCC(=O)O1 (stereo not drawn)
not listed: [20]
inactive: all other assays above

Clc1ccc(Nc2nnc(Cc3ccncc3)c3ccccc23)cc1
inactive: [1] | [2] | [20] | [11] | [12] | [14]
active: [3] 15.8 µM | [4] 17.9 µM | [5] 75.2 µM | [6] 27.6 µM | [7] 8.51 µM | [8] 27 µM | [9] 1.45 µM | [15] 23.2 µM | [16] 11 µM | [17] 11.2 µM | [19] 7.35 µM

CCCCCCCCCCCCOC(=O)c1cc(O)c(O)c(O)c1
active: [3] 6.75 µM | [5] 8.12 µM | [6] 18.5 µM | [7] 21.3 µM | [9] 2.94 µM | [13] 2.85 µM
not listed: [10] | [18]
inactive: all other assays above

FC(F)=C(F)C(F)(F)C(F)(F)C(F)(F)C(F)F
not listed: [11]
inactive: all other assays above

CC1CCC(CO)CC1 (stereo not drawn)
not listed: [20]
inactive: all other assays above

Cc1cc(C(=C2C=CC(=Nc3ccc(S(=O)(=O)O)cc3)C=C2)c2ccc(Nc3ccc(S(=O)(=O)O)cc3)cc2)cc(S(=O)(=O)O)c1N
not listed: [13] | [17] | [18]
inactive: all other assays above

Cc1cc(Cc2cc(C)cc(C(C)(C)C)c2O)c(O)c(C(C)(C)C)c1
inactive: [2] | [5] | [6] | [8] | [20] | [13] | [15] | [17] | [19]
active: [1] 100 µM | [3] 41.4 µM | [4] 176 µM | [7] 151 µM | [9] 0.0497 µM | [11] 153 µM | [12] 93.6 µM | [14] 160 µM | [16] 180 µM | [18] 56.6 µM
